{"source": "PubChem BioAssay AID624504", "about": "(Sanford-Burnham Center for Chemical Genomics, 2012)", "note": "Among all 5,000 compounds or so, about 3,900 (78%) were called active. The set was probably picked from earlier hits. A selection follows. Unmarked numbers belong to inactive results. Rule as the data show it: active = inhibition above about 22%; inactive = the rest.", "data": [{"test": "fluorescence retest of MPTP screen hits in isolated mitochondria, single concentration (AID 624504);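 also: 0% = DMSO vehicle and 100% = positive control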", "conditions": "membrane potential, Rhodamine 123 fluorescence, at 10 µM, stronger effect = higher value", "values": [{"compound": "Cc1nc2c(OCc3ccc(Cl)cc3)cccn2c1N(C)Cc1cccs1", "inhibition": "106% (active)"}, {"compound": "O=C(Nc1cccc(S(=O)(=O)Nc2ccc(Cl)cc2)c1)c1ccc2c(c1)OCCO2", "inhibition": "80.9% (active)"}, {"compound": "O=C(c1cc(-c2cccc(O)c2)on1)N1CCc2ccccc2C1", "inhibition": "33.5% (active)"}, {"compound": "O=C(Nc1nc2ccc([N+](=O)[O-])cc2s1)c1ccc(S(=O)(=O)N2CCCc3ccccc32)cc1", "inhibition": "74.7% (active)"}, {"compound": "COc1cccc(CNc2nc(NCc3ccccc3OC)nc3ccsc23)c1", "inhibition": "121% (active)"}, {"compound": "O=[N+]([O-])c1ccc(NS(=O)(=O)c2ccccc2)c(Cl)c1", "inhibition": "97.2% (active)"}, {"compound": "Cc1nc(N2CCOCC2)c2c(C)c(C(=O)Nc3ccc(C(F)(F)F)cc3)sc2n1", "inhibition": "81.9% (active)"}, {"compound": "CCNS(=O)(=O)c1ccc(NC(=O)Nc2cccc(C(F)(F)F)c2)cc1", "inhibition": "73.9% (active)"}, {"compound": "O=c1c2ccccc2nc2n1C(CSCc1ccccc1)CS2", "note": "(stereo unspecified)", "inhibition": "26.1% (active)"}, {"compound": "COc1ccc(Sc2ccc(NC(=O)c3cccc(Cl)c3)cc2C#N)cc1", "inhibition": "77.8% (active)"}, {"compound": "CCCCCOC(=O)NCCOC(=O)Nc1ccc(C(=O)OCC)cc1", "inhibition": "72.7% (active)"}, {"compound": "CN(C)Cc1ccccc1C1(O)c2ccccc2CSc2ccccc21", "note": "(stereo unspecified)", "inhibition": "-8.88%"}, {"compound": "Cc1oc2cc([N+](=O)[O-])c(O)c([N+](=O)[O-])c2c1C(=O)c1ccc(Br)cc1", "inhibition": "61.8% (active)"}, {"compound": "O=C(Nc1ccc(Cl)cc1)Nc1nnc(/C=C/c2ccccc2)s1", "inhibition": "67% (active)"}, {"compound": "O=C1CC(c2ccccc2)=NN1c1ccc([N+](=O)[O-])cc1", "inhibition": "77.6% (active)"}, {"compound": "CCCOc1ccc(Cc2c(Cl)nc(SC)nc2NC)cc1", "inhibition": "93.6% (active)"}, {"compound": "CC(=O)c1c(C)[nH]c(C(=O)OCC(=O)Nc2sc3c(c2C#N)CCCC3)c1C", "inhibition": "82.4% (active)"}, {"compound": "Cn1nccc1C(=O)NC1CCCc2c1cnn2-c1ccc(F)cc1F", "note": "(stereo unspecified)", "inhibition": "101% (active)"}, {"compound": "COc1cc(NS(=O)(=O)c2ccc(NC(C)=O)cc2)cc(OC)c1", "inhibition": "47.9% (active)"}, {"compound": "CS(=O)(=O)N(CC(=O)Nc1ccc(Cl)c(Cl)c1)C1CCCCC1", "inhibition": "82.4% (active)"}, {"compound": "N#Cc1ccc(C(=O)Nc2nc(-c3cccs3)c(C(=O)C(F)(F)F)s2)cc1", "inhibition": "109% (active)"}, {"compound": "CCNCCC(=O)N1c2ccccc2Sc2ccc(NC(=O)OCC)cc21", "inhibition": "-7.23%"}, {"compound": "CC(C)CC(=O)N/C(N)=N/c1nc2ccccc2s1", "inhibition": "50% (active)"}, {"compound": "O=C(NNc1c2ccccc2nc2ccccc12)c1cc2ccccc2cc1O", "inhibition": "31.4% (active)"}, {"compound": "O=C1c2ccccc2C2=Nc3ccccc3SC(c3ccccc3F)C12", "note": "(stereo unspecified)", "inhibition": "59% (active)"}, {"compound": "C=CC[n+]1c(-c2ccc(C)cc2)csc1NNC(=O)Nc1ccccc1", "inhibition": "83.2% (active)"}, {"compound": "CSc1nccc(NC(=O)c2ccc(C(C)(C)C)cc2)n1", "inhibition": "91.4% (active)"}, {"compound": "CC(C)(CCl)C(=O)Nc1ccc(Sc2ccc(F)cc2)cc1", "inhibition": "80.4% (active)"}, {"compound": "O=C(NC1CCN(Cc2ccccc2)CC1)c1cc(Br)c(Br)[nH]1", "inhibition": "9.55%"}, {"compound": "COc1ccc(/C=C(/CC(=O)Nc2ccc(C)cc2)c2nc3ccccc3s2)cc1", "inhibition": "-7.49%"}, {"compound": "O=C(N/N=C/c1ccc(O)c(O)c1)C1c2ccccc2Oc2ccccc21", "inhibition": "-9.84%"}, {"compound": "CCCc1nc2c(c(=O)c3ccccc3n2C)c(=O)n1C1CCCCCC1", "inhibition": "19.4%"}, {"compound": "S=C(Nc1cccc(Br)c1)N1CCn2cccc2C1c1cccnc1", "note": "(stereo unspecified)", "inhibition": "94.4% (active)"}, {"compound": "Cc1nnc(NC(=O)Nc2ccc(Cl)c(Cl)c2)s1", "inhibition": "94% (active)"}, {"compound": "O=C(Nc1cccc(-c2cccc(Cl)c2)c1)C1CCN(C2CCC2)CC1", "inhibition": "-9.69%"}, {"compound": "COc1ccc(CC(=O)Nc2nc(-c3ccc(F)c(F)c3)cs2)cc1OC", "inhibition": "94.5% (active)"}, {"compound": "CCc1ccc(Nc2n[n+](-c3ccccc3)c(-c3cccc(Cl)c3Cl)s2)cc1", "inhibition": "86.2% (active)"}, {"compound": "Cc1ccc2nnn(Cc3cccc(C(C)(C)C)c3O)c2c1", "inhibition": "98.9% (active)"}, {"compound": "CCOC(=O)N1CCN(C(=O)c2ccc3c(c2)N(Cc2ccc(C)cc2)CCS3)CC1", "inhibition": "63.9% (active)"}, {"compound": "CCCCOc1ccc(CSC(=N)N)cc1[N+](=O)[O-]", "inhibition": "-5.28%"}, {"compound": "Cc1ccc(NC(=S)NC(NC(=O)Cc2cccc3ccccc23)C(Cl)(Cl)Cl)cc1", "note": "(stereo unspecified)", "inhibition": "70.9% (active)"}, {"compound": "CCCC[C@@H]1CN=C(N)N1CCc1cc(C(F)(F)F)cc(C(F)(F)F)c1", "inhibition": "-7.58%"}, {"compound": "Cc1ccc(NC(=O)Nc2nnc(-c3ccncc3)s2)cc1", "inhibition": "81.7% (active)"}, {"compound": "CN1CCN(CCNC(=O)Nc2ccc([N+](=O)[O-])cc2)CC1", "inhibition": "75.1% (active)"}, {"compound": "COc1ccc2c(c1)c(=Cc1ccc(N(C)C)cc1)c1cc(-c3ccccc3)[n+](C)n12", "inhibition": "79.7% (active)"}, {"compound": "c1ccc2c(c1)C(=NC1CCCCC1)NC2=NC1CCCCC1", "inhibition": "92.1% (active)"}, {"compound": "COc1ccc2sc(N(CCCN(C)C)C(=O)c3ccc(S(=O)(=O)N(C)C4CCCCC4)cc3)nc2c1", "inhibition": "-15.4%"}, {"compound": "Fc1cc(F)c2nc(Nc3nc4c(F)cccc4s3)sc2c1", "inhibition": "69.9% (active)"}, {"compound": "NS(=O)(=O)c1ccc(NC(=S)Nc2ccc(Br)c(Cl)c2)cc1", "inhibition": "76% (active)"}, {"compound": "O=C(Nc1ccc(OC(F)(F)F)cc1)c1ccc2c(c1)no[n+]2[O-]", "inhibition": "88.6% (active)"}, {"compound": "Cc1ccc(S(=O)(=O)Nc2ccc3ncccc3c2)cc1", "inhibition": "72.7% (active)"}, {"compound": "COC(=O)c1sccc1NC(=O)CSc1ccccc1NS(=O)(=O)c1cc(Cl)ccc1Cl", "inhibition": "90.9% (active)"}, {"compound": "Cc1ccc(C)c(NC(=S)NNC(=S)Nc2ccc(C(C)C)cc2)c1", "inhibition": "85.3% (active)"}, {"compound": "O=C(CSc1nc(-c2ccccc2)cs1)Nc1cccc([N+](=O)[O-])c1", "inhibition": "80.1% (active)"}, {"compound": "COCCn1c(CN2CCC(Cc3ccccc3)CC2)nc2c1c(=O)n(C)c(=O)n2C", "inhibition": "10.1%"}, {"compound": "Cc1cccc(OCCNC(=O)CSc2ccc(C(F)(F)F)cc2[N+](=O)[O-])c1", "inhibition": "81.3% (active)"}, {"compound": "CC(C)(C)c1ccc(SCCc2ccncc2)cc1", "inhibition": "98.5% (active)"}, {"compound": "COc1ccc(-n2c(C)cc(C(=O)CSc3nnc(-c4cccs4)o3)c2C)cc1", "inhibition": "83% (active)"}, {"compound": "COC(=O)c1c(C)[nH]c(C(=O)/C=C/c2ccc(Cl)cc2)c1C", "inhibition": "86.5% (active)"}, {"compound": "COc1ccc(/C=C2/SC(=O)N(CCCCCC(=O)Nc3ccccc3C(=O)O)C2=S)cc1", "inhibition": "46.1% (active)"}, {"compound": "O=C(NCCCN1CCN(c2ccc(F)cc2)CC1)Nc1ccc([N+](=O)[O-])cc1", "inhibition": "89.6% (active)"}]}]}
